# Screening results: PubChem BioAssay, The Scripps Research Institute Molecular Screening Center
# Only some compounds are listed: those with a hit (about 2.2% of all), similar ones and a draw of the others.
# CHRM1 antagonist: human CHRM1 antagonism; P11229; AID 588852; 1.3% of 360,000 active; CHO-K1 hM1, Fluo-8 calcium fluorescence, ACh EC80 antagonist; inhibition, % at 3 µM;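 active = percent inhibition above its own plate's cutoff, namely the mean of that plate's compound wells plus 3 SD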;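 also: peak over basal fluorescence ratio during 140 s after agonist addition; 0% = ACh EC80 plus DMSO and 100% = DMSO alone without agonist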
# Target sequence (P11229 whole entry, looked up): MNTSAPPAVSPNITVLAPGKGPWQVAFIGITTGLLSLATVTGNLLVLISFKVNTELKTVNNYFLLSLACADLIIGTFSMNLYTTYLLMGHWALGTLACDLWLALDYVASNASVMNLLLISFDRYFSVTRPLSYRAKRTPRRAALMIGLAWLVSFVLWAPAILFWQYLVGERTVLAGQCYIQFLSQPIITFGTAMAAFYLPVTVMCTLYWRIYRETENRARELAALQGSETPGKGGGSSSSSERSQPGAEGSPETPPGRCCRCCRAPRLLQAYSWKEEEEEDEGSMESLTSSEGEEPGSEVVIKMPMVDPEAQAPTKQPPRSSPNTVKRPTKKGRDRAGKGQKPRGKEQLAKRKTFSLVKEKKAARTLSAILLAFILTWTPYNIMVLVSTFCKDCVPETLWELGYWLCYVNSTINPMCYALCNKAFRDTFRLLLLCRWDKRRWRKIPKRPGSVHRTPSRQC
# CHRM1 PAM: potentiates human M1 receptor response to acetylcholine | P11229 | CHO-K1 hM1, Fluo-8 calcium fluorescence, ACh EC20; 0% = ACh EC20, 100% = maximal ACh | activation, % at 3 µM | 0.088% of 360,000 active | AID 588819; in the data active = activation above about 19%, passing the limit was not always enough
# M4 ag: CHRM4 agonism in calcium assay. activation, % at 3 µM. AID 624127. 0.14% of 360,000 active. CHO-K1 hM4/Gqi5, Fluo-8 calcium fluorescence; vehicle 0%, full acetylcholine response 100%;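 active = activation above the run mean over all test wells plus 3 SD, cut at about 32% in these data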;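 also: peak over basal fluorescence ratio per well then scaled between controls; 0% = DMSO wells and 100% = acetylcholine at EC100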
# M4 PAM: positive allosteric modulators of human muscarinic M4 receptor. CHO-K1 hM4/Gqi5, Fluo-8 calcium fluorescence, ACh EC20; 0% = ACh EC20, 100% = maximal ACh. activation, % at 3 µM. 0.4% of 360,000 active;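 active = activation above its plate's cutoff, the mean activation of sample wells plus 3 SD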
# M1 ag: agonists of human M1 muscarinic receptor. CHO-K1 hM1, Fluo-8 calcium fluorescence, agonist mode; 0% DMSO, 100% acetylcholine EC100. AID 588814. P11229. 0.33% of 360,000 active. activation, % at 3 µM;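 active = activation above the run's mean compound activation plus 3 SD, cut at about 16% in these data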;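 also: peak over basal fluorescence ratio within a 140 s kinetic read after compound addition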
# CHRM4 antagonist: blocks acetylcholine activation of human M4 receptor; P08173; CHO-hM4 cells, ACh EC80, Fluo-8 calcium fluorescence; inhibition, % at 3 µM; 0.73% of 360,000 active; AID 624125;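 active = inhibition above its plate's cutoff, the mean inhibition of sample wells plus 3 SD, cut at about 27% in these data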;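 also: 0% = acetylcholine EC80 with DMSO and 100% = DMSO without agonist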
# * hit, by the source's call; . = no result given.
SMILES,CHRM1 antagonist,CHRM1 PAM,M4 ag,M4 PAM,M1 ag,CHRM4 antagonist
CCC1CCCCN1Cc1ccc(CNC(=O)CCc2nnc3ccc(N4CCCCC4)nn23)o1 (stereo not given),43*,-17,0,-4,-6,5
O=C(CSc1nc(=O)n(CCCN2CCOCC2)c2c1CCCC2)Nc1cccc([N+](=O)[O-])c1,26,-16,2,-11,-9,10
COc1ccccc1N1C(=O)C2C(C(=O)c3ccccc3)=NN(c3ccc(Br)cc3)C2C1=O (stereo not given),-6,10,20,-7,-1,37*
CCCCOc1ccc(C(=O)NCC(=O)N2CC=C(c3ccccc3)CC2)cc1,2,0,0,-6,-3,4
CCC(=O)N1CCN(c2ccc(NC(=S)NC(=O)COc3ccccc3)cc2)CC1,30*,-16,16,-29,2,18
Cc1ccc(C(=O)C(SC(C)(C)C)n2cncn2)cc1 (stereo not given),9,-6,2,-6,-10,0
FC(F)(F)c1nc2ccccc2[nH]1,-6,5,0,15*,-4,10
OC(CNCc1ccccc1)Cn1ccc2ccccc21 (stereo not given),0,1,4,-3,-3,-2
O=C(CCCN1C(=O)c2ccccc2C1=O)Nc1ccc(S(=O)(=O)N2CCOCC2)cc1,-4,-3,2,11,-4,28*
COc1ccc(C(=O)N/N=C/c2cc(Br)ccc2O)cc1OC,-9,4,8,6,-2,-5
O=Nc1c(O)n(Cc2ccccc2)c2ccccc12,-16,18,-1,0,16*,-1
CC(Oc1ccccc1Cl)C(=O)Nc1ccc(S(=O)(=O)N2CCOCC2)cc1 (stereo not given),-8,13,2,6,-2,1
COc1cc(NC(=O)c2cc([N+](=O)[O-])ccc2NC(=O)CN2CCN(c3ccccn3)CC2)cc(OC)c1,34*,-11,10,-11,-4,13
C=CC[n+]1c(/C=C2\C=Cc3cc(C)ccc3N2CC)ccc2ccccc21,54*,-14,12,-21,3,33*
CCOC(=O)c1c(CSc2ccccc2)n(C)c2cc(Br)c(OC)c(O)c12,15,-10,1,-4,-7,0
CCOC(=O)C1=C(C)OC(N)=C(C#N)C1c1cc(F)ccc1F (stereo not given),-5,7,1,-2,-11,30*
COC(=O)C1(c2ccccc2)NC(c2cccs2)C2C(=O)N(c3ccccc3)C(=O)C21 (stereo not given),-17,14,18,16,41*,-20
COc1ccccc1NC(=O)CSCc1nc2ccccc2[nH]1,-5,5,2,21*,-5,-4
COc1cc(OC)cc(C(=O)Nc2nc(CC(=O)NCc3ccccc3OC)cs2)c1,29*,-12,15,-15,-4,18
CC[n+]1ccccc1/C=C/c1ccc(N(C)C)cc1,-6,7,1,1,-6,2
Oc1ccc(Nc2nc(-c3ccc(O)cc3)cs2)cc1,-5,5,0,34*,-3,-2
CC1c2cc3c(cc2CCN1CC(=O)Nc1ccc(S(=O)(=O)N2CCCC2)cc1)OCCCO3 (stereo not given),102*,-41,6,-24,-13,23
Cc1ccc(C(=O)N/C(=C\c2ccco2)C(=O)NCCN2CCCCC2)cc1C,-3,6,1,1,-6,-2
CCC(C(=O)Nc1cc(OC)c(NC(=O)c2ccccc2)cc1OC)c1ccccc1 (stereo not given),-11,7,1,4,-2,-15
COc1cc(OC)cc(-c2c(Sc3ccccc3)c3cc(-c4ccc(OC)c(OC)c4)ccc3n2C)c1,.,.,2,-4,.,0
SMILES,CHRM1 antagonist,CHRM1 PAM,M4 ag,M4 PAM,M1 ag,CHRM4 antagonist
CCNC(=S)N/N=C/c1ccc(OCC(=O)Nc2ccc(C)cc2)cc1,3,-8,11,-11,-5,-3
O=C(NCCCn1ccnc1)C1c2ccccc2Oc2ccccc21,24*,-25,0,-15,-6,16
O=C(c1nn(Cc2ccccc2)c(=O)c2ccccc12)N1CCN(C/C=C/c2ccccc2)CC1,95*,-22,4,-6,-5,6
Cc1cccc(S(=O)(=O)N2C[C@@H](O)COC[C@@H]3O[C@H](CC(=O)NCCCN4CCOCC4)CC[C@H]32)c1,.,.,1,3,.,-10
Cn1ccc2c(N3c4ccccc4CCc4ccccc43)cc3c(c21)C1CCC3C1 (stereo not given),37*,-16,-2,5,-12,-7
CCOC(=O)C1CCCN(C/C(O)=C(\C#N)c2nc(-c3ccccc3)cs2)C1 (stereo not given),22,-24,5,3,56*,-4
Nc1nc(NC(=O)c2ccc(Cl)cc2)nn1-c1ccccc1,-9,9,0,5,-2,-7
COc1ccc(CCC(=O)OCC(=O)c2ccc(C)cc2)cc1,-14,11,-3,5,-10,1
Cc1noc(NS(=O)(=O)c2ccc(NC(=O)/C=C/c3ccc(C(C)C)cc3)cc2)c1C,3,-2,0,5,-1,-3
CN(CC1CCCN(CCc2ccc(Cl)cc2)C1)C(=O)c1ccoc1 (stereo not given),12,-13,2,-3,-7,1
N#CC(C#N)=C1C=CC=CN1/C(=C\c1ccco1)C(=O)c1ccc(Cl)cc1,16,1,3,-12,-7,55*
COC(=O)[C@@H]1C[C@H]2CC[C@H](O)C[C@H]2N1Cc1ccc(C(C)(C)C)cc1,-8,11,3,5,-5,-7
CN(Cc1ccc(F)cc1)C(=O)C(Cc1ccccc1)NC(=O)c1ccccc1 (stereo not given),27,-11,14,-13,-1,11
CCOC(=O)C1CCN(C/C=C/c2ccccc2)CC1,-15,4,0,-1,-3,-1
COc1cccc(/C=N/Nc2snc(SC)c2C#N)c1O,9,-10,35*,-12,10,10
Cc1cc(-n2c(C)cc(C(=O)CSc3ncnc4ccccc34)c2C)no1,28*,-7,11,-5,2,6
COc1ccccc1N=C1NC(=O)/C(=C/c2ccc(N(C)C)cc2)S1,10,-2,22,-14,22*,14
CCOC(=O)C1=C(Cc2ccc(Cl)cc2)C(=O)c2ccccc2C1=O,19,2,14,-5,7,35*
O=C1[C@H](Oc2ccccc2)[C@@H](c2ccncc2)N1c1ccncc1,-5,3,0,-2,0,-6
